# Assay results as given in paper PMC7862700, “An all-to-all approach to the identification of sequence-specific readers for epigenetic DNA modifications on cytosine”.
# What was measured:
# Test in all cases: DAPPL (digital affinity profiling via proximity ligation, sequencing); 10 mM Tris-HCl pH 7.5, 50 mM NaCl, 1 mM DTT, 4% glycerol, room temperature, 30 min; GST-TFs on glutathione beads, 16-mer random dsDNA library, 0.1% formaldehyde crosslink after washing; high values mean tight binding
# FLI1 = biological target: T1, FLI1 (Homo sapiens, UniProt Q01543 1-452); conditions: protein: recombinant; tags: N-terminal GST; dsDNA, one strand shown
# T1 sequence: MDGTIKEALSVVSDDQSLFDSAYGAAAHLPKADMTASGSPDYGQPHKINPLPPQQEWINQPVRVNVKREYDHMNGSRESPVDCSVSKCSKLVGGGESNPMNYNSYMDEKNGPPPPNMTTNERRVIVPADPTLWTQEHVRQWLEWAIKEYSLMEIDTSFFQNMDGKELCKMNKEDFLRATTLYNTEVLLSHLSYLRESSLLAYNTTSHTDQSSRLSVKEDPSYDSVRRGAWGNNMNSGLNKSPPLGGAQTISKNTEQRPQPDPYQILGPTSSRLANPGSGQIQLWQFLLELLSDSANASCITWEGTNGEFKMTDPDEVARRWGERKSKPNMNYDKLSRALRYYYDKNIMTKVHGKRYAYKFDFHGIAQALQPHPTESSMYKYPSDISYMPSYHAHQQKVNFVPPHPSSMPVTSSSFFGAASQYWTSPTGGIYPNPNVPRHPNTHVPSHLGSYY
# Procedure, shortened: (§1)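 GST fusions of human transcription factors were expressed in yeast and captured with glutathione beads. Once given DNA barcodes and pooled alongside a tag-only sample, they were incubated for 30 min at room temperature with 200 nmole of a random double-stranded 16-mer DNA library in Tris/NaCl/DTT/glycerol buffer, then washed, crosslinked (0.1% formaldehyde), proximity-ligated, PCR-amplified and sequenced on an Illumina NextSeq500. The binding signal of each hexamer is its read frequency for a factor divided by its frequency for the tag-only sample.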
# ELK1 = biological target: T2, ELK1 (Homo sapiens, UniProt P19419 1-428); conditions: protein: recombinant; tags: N-terminal GST; dsDNA, one strand shown
# T2 sequence: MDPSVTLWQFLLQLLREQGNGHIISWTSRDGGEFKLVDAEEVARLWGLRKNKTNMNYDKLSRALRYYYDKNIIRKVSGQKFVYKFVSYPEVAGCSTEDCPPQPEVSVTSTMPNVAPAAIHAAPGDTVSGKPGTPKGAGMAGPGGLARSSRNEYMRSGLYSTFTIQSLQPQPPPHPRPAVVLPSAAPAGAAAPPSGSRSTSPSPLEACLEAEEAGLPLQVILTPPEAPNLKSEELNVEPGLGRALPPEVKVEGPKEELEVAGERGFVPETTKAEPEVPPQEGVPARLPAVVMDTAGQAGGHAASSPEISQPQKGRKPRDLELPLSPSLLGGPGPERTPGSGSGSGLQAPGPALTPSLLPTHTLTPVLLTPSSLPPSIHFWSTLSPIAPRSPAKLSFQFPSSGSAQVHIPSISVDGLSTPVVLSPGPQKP
# Procedure, shortened: as §1
# GABPA = biological target: T3, GABPA (Homo sapiens, UniProt Q06546 1-454); conditions: protein: recombinant; tags: N-terminal GST; dsDNA, one strand shown
# T3 sequence: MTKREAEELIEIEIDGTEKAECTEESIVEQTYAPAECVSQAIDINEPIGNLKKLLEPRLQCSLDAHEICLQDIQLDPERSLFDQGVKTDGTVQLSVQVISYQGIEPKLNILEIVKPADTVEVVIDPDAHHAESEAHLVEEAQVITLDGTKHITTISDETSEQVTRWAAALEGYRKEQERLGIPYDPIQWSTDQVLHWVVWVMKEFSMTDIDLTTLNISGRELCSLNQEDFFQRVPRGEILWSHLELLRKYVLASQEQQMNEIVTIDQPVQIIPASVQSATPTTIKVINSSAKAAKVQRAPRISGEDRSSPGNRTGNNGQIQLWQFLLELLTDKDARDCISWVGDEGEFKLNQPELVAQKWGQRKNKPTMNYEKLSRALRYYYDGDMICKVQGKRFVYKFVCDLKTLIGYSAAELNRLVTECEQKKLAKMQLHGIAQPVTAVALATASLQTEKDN
# Procedure, shortened: as §1
# ERG = biological target: T4, ERG (Homo sapiens, UniProt P11308 1-479); conditions: protein: recombinant; tags: N-terminal GST; dsDNA, one strand shown
# T4 sequence: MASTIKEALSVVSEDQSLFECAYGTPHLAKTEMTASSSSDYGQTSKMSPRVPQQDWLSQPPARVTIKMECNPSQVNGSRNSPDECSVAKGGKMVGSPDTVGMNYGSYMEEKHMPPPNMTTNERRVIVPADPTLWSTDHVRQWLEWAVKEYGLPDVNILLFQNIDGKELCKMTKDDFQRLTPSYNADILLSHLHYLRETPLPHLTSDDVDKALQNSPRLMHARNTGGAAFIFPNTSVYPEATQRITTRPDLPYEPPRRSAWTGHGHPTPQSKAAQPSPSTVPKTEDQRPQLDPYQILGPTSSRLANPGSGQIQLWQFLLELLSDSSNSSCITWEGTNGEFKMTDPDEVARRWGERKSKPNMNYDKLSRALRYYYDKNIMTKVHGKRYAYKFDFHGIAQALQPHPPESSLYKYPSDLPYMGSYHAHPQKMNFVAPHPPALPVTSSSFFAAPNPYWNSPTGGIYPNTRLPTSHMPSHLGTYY
# Procedure, shortened: as §1
# ELF1 = ELF1 (Homo sapiens, UniProt P32519 1-619); conditions: protein: recombinant; tags: N-terminal GST; dsDNA, one strand shown
# Procedure, shortened: as §1
# EHF = biological target: T5, EHF (Homo sapiens, UniProt Q9NZC4 1-300); conditions: protein: recombinant; tags: N-terminal GST; dsDNA, one strand shown
# T5 sequence: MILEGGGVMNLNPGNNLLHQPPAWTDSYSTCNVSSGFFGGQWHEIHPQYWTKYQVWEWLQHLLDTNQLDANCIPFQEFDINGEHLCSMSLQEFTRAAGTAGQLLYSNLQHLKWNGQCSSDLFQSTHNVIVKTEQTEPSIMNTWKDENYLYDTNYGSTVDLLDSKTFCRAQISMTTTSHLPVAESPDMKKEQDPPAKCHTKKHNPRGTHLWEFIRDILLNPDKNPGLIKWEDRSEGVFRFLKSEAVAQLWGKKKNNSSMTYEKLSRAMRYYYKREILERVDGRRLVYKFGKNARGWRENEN
# Procedure, shortened: as §1
# SPI1 = SPI1 (Homo sapiens, UniProt P17947 1-270); conditions: protein: recombinant; tags: N-terminal GST; dsDNA, one strand shown
# Procedure, shortened: as §1
# SPIB = SPIB (Homo sapiens, UniProt Q01892 1-262); conditions: protein: recombinant; tags: N-terminal GST; dsDNA, one strand shown
# Procedure, shortened: as §1
# ELK3 = biological target: T6, ELK3 (Homo sapiens, UniProt P41970 1-407); conditions: protein: recombinant; tags: N-terminal GST; dsDNA, one strand shown
# T6 sequence: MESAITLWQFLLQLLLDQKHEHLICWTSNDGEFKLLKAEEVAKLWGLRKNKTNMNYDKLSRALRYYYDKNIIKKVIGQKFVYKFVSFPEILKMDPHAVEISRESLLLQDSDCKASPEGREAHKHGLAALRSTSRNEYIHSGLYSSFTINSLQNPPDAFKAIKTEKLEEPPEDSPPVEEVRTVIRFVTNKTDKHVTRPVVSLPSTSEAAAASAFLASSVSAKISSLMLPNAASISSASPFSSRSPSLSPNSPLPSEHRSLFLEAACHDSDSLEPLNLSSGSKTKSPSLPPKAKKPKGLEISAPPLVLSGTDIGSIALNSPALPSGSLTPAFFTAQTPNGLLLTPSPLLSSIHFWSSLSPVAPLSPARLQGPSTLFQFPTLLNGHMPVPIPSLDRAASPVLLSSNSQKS
# Procedure, shortened: as §1
# FEV = biological target: T7, FEV (Homo sapiens, UniProt Q99581 1-238); conditions: protein: recombinant; tags: N-terminal GST; dsDNA, one strand shown
# T7 sequence: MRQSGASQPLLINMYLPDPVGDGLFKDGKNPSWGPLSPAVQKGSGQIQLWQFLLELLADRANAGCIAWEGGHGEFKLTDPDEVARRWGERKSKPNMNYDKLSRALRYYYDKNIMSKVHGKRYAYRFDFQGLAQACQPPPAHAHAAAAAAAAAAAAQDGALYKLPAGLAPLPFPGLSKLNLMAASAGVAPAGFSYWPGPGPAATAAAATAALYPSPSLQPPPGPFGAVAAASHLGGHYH
# Procedure, shortened: as §1
# ETV5 = ETV5 (Homo sapiens, UniProt P41161 1-510); conditions: protein: recombinant; tags: N-terminal GST; dsDNA, one strand shown
# Procedure, shortened: as §1
# HSF1 = HSF1 (Homo sapiens, UniProt Q00613 1-529); conditions: protein: recombinant; tags: N-terminal GST; chain copies: 3; dsDNA, one strand shown
# Procedure, shortened: as §1
# SPIC = biological target: T8, SPIC (Homo sapiens, UniProt Q8N5J4 1-248); conditions: protein: recombinant; tags: N-terminal GST; dsDNA, one strand shown
# T8 sequence: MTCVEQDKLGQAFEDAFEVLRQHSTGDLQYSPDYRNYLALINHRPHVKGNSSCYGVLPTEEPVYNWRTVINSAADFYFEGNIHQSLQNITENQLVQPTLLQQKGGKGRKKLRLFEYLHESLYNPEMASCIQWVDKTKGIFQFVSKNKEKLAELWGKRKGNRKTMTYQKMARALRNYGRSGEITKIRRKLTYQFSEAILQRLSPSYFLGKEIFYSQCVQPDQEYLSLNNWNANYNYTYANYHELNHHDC
# Procedure, shortened: as §1
# ELF4 = ELF4 (Homo sapiens, UniProt Q99607 1-663); conditions: protein: recombinant; tags: N-terminal GST; dsDNA, one strand shown
# Procedure, shortened: as §1
# ELK4 = biological target: T9, ELK4 (Homo sapiens, UniProt P28324-2 1-405); conditions: protein: recombinant; tags: N-terminal GST; dsDNA, one strand shown
# T9 sequence: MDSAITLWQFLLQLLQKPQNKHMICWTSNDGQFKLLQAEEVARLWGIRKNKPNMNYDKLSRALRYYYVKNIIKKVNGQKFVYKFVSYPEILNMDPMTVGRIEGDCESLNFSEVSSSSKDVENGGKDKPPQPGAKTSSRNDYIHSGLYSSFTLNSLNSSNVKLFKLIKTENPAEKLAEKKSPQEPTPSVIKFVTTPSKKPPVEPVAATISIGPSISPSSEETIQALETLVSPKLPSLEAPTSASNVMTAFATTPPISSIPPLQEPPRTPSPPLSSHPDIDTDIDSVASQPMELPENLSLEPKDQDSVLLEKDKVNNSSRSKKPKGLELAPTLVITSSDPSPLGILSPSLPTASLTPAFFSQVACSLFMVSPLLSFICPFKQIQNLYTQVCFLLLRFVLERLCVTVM
# Procedure, shortened: as §1
# ETV2 = biological target: T10, ETV2 (Homo sapiens, UniProt O00321 1-342); conditions: protein: recombinant; tags: N-terminal GST; dsDNA, one strand shown
# T10 sequence: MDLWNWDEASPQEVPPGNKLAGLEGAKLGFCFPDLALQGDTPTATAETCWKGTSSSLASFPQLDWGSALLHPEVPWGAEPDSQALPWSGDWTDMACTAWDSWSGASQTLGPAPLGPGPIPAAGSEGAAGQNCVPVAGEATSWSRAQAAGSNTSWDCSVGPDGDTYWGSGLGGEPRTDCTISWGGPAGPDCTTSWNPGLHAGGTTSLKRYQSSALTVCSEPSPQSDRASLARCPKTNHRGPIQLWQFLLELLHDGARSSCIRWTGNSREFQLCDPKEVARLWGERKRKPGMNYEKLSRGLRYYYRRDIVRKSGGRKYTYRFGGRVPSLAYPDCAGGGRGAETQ
# Procedure, shortened: as §1
# ELF3 = biological target: T11, ELF3 (Homo sapiens, UniProt P78545 1-371); conditions: protein: recombinant; tags: N-terminal GST; dsDNA, one strand shown
# T11 sequence: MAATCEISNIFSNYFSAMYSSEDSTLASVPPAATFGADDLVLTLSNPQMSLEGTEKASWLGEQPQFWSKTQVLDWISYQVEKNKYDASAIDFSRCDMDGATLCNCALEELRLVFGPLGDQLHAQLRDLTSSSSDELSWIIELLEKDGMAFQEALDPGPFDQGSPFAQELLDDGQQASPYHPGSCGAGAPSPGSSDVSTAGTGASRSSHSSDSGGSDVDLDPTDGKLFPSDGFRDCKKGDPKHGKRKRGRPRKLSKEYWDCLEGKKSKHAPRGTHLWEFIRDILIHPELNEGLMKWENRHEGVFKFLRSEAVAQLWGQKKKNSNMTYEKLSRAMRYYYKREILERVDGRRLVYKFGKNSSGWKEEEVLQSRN
# Procedure, shortened: as §1
# CRX = CRX (Homo sapiens, UniProt O43186 1-299); conditions: protein: recombinant; tags: N-terminal GST; dsDNA, one strand shown
# Procedure, shortened: as §1
# ETV1 = ETV1 (Homo sapiens, UniProt P50549 1-477); conditions: protein: recombinant; tags: N-terminal GST; dsDNA, one strand shown
# Procedure, shortened: as §1
# Chain of ELF1 (P32519 whole entry): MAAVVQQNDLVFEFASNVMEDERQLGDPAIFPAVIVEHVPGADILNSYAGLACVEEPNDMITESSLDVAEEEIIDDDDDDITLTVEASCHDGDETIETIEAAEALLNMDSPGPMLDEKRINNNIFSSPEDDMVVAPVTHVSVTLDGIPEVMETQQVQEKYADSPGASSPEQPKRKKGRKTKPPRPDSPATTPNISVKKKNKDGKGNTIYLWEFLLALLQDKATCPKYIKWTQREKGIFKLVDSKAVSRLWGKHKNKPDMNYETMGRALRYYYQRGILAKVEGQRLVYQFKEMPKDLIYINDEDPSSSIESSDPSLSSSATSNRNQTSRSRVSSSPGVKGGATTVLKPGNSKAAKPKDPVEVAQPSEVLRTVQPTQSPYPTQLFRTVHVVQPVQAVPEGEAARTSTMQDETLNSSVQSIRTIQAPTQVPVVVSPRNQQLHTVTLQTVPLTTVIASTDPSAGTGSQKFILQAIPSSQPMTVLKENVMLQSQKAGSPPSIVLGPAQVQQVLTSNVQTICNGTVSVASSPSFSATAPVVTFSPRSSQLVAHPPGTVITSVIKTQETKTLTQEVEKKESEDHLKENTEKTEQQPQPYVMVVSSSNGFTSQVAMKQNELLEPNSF
# Chain of CRX (O43186 whole entry): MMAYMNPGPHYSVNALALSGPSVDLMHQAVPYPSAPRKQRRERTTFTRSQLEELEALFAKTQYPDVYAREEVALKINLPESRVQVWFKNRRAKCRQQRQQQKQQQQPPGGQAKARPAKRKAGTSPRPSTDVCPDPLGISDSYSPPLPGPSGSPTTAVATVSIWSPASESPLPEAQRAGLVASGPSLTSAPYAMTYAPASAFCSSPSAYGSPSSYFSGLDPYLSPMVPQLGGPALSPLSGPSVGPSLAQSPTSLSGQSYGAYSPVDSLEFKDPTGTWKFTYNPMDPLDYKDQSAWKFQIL
# Chain of ETV5 (P41161 whole entry): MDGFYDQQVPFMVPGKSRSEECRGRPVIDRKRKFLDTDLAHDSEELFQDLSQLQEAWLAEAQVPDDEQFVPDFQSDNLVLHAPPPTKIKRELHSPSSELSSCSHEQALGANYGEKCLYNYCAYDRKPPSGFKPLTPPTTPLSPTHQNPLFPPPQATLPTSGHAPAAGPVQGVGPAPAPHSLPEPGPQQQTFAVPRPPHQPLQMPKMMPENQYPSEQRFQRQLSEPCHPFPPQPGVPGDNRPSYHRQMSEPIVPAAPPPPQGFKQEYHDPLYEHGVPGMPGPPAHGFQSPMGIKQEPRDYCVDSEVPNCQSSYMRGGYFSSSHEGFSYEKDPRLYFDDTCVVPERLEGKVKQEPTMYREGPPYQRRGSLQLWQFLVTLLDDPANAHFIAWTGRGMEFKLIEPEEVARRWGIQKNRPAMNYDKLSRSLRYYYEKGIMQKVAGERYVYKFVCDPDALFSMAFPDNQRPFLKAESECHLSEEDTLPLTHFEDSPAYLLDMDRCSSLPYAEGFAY
# Chain of ETV1 (P50549 whole entry): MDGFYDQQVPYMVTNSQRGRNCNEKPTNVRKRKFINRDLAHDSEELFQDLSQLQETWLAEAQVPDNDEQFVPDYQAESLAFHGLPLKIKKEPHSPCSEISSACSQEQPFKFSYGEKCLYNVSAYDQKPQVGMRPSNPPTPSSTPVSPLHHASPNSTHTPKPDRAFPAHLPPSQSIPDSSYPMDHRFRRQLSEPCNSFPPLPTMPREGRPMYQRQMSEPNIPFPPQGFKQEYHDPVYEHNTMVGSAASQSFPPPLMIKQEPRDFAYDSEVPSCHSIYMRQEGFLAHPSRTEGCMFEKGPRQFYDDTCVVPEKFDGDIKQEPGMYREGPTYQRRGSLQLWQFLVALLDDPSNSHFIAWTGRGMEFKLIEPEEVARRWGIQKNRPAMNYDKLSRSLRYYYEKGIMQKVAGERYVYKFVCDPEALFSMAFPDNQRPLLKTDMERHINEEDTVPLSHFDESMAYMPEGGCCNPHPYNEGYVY
# Chain of ELF4 (Q99607 whole entry): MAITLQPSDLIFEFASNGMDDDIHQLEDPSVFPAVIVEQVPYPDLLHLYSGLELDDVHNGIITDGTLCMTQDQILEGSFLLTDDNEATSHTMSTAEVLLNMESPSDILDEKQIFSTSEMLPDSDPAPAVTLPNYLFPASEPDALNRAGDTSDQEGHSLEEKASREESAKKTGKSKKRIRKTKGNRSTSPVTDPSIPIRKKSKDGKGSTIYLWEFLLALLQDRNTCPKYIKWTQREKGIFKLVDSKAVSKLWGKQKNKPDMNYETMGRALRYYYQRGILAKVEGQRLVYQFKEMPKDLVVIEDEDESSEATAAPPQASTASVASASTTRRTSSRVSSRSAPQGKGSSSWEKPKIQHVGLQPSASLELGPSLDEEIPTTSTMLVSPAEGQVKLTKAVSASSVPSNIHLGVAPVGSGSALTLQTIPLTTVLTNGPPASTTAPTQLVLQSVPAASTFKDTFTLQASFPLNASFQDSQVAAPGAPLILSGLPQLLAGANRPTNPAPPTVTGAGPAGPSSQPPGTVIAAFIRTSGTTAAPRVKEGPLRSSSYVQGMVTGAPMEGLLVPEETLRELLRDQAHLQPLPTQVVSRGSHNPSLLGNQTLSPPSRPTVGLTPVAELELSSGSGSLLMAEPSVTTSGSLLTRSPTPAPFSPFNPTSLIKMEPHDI
# Chain of HSF1 (Q00613 whole entry): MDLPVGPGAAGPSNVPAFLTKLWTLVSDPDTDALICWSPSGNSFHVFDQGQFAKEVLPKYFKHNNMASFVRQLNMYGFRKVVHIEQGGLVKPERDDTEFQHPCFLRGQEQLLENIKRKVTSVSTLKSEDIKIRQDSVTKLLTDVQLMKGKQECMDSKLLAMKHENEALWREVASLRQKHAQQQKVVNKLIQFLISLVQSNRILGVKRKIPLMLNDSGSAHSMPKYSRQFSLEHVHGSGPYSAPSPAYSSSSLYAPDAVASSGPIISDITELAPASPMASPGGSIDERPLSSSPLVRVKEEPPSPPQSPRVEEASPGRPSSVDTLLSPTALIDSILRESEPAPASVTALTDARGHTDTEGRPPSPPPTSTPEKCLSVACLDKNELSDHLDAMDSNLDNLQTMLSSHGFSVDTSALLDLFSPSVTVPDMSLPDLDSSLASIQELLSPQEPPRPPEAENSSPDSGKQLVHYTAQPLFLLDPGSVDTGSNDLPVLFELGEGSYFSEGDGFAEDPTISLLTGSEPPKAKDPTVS
# Chain of SPIB (Q01892 whole entry): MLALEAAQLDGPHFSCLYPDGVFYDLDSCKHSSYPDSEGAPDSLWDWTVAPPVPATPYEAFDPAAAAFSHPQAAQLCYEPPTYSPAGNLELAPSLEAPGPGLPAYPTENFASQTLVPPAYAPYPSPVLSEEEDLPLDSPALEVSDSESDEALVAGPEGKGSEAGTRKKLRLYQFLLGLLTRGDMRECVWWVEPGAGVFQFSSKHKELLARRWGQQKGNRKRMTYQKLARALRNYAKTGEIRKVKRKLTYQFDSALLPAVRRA
sequence,measurement,setting,value
GCTCTA,binding signal,FLI1,"1.17 fold enrichment (6-mer frequency, TF over GST control)"
same,binding signal,ELK1,"1.09 fold enrichment (6-mer frequency, TF over GST control)"
same,binding signal,GABPA,"1.11 fold enrichment (6-mer frequency, TF over GST control)"
same,binding signal,ERG,"1.24 fold enrichment (6-mer frequency, TF over GST control)"
same,binding signal,ELF1,"1.13 fold enrichment (6-mer frequency, TF over GST control)"
same,binding signal,EHF,"1.23 fold enrichment (6-mer frequency, TF over GST control)"
same,binding signal,SPI1,"1.04 fold enrichment (6-mer frequency, TF over GST control)"
same,binding signal,SPIB,"1.09 fold enrichment (6-mer frequency, TF over GST control)"
same,binding signal,ELK3,"1.09 fold enrichment (6-mer frequency, TF over GST control)"
same,binding signal,FEV,"1.15 fold enrichment (6-mer frequency, TF over GST control)"
same,binding signal,ETV5,"1.21 fold enrichment (6-mer frequency, TF over GST control)"
same,binding signal,HSF1,"1.34 fold enrichment (6-mer frequency, TF over GST control)"
same,binding signal,SPIC,"1.26 fold enrichment (6-mer frequency, TF over GST control)"
same,binding signal,ELF4,"1.21 fold enrichment (6-mer frequency, TF over GST control)"
same,binding signal,ELK4,"1.07 fold enrichment (6-mer frequency, TF over GST control)"
same,binding signal,ETV2,"1.19 fold enrichment (6-mer frequency, TF over GST control)"
same,binding signal,ELF3,"1.28 fold enrichment (6-mer frequency, TF over GST control)"
same,binding signal,CRX,"1.36 fold enrichment (6-mer frequency, TF over GST control)"
same,binding signal,ETV1,"1.11 fold enrichment (6-mer frequency, TF over GST control)"
